Each structure is given as a SMILES string. Results filed as inconclusive are left out. Active and inactive are the calls of the source.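 How the source made its calls, unless noted: active means normalized viability below 100% at a tested concentration; inactive means the rest.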

We go through 6 compounds from PubChem BioAssay.

Assay [1] can be described thus: viability loss in pontine glioma line – cell-based, SU-DIPG-XVII, MIPE5.0, CellTiter-Glo, qHTS, dose response (AID 1347060; cut-off not given, nearly all actives have AC50 up to about 26 µM;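 on AC50: cells exposed to compound for 48 hours before viability readout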). Conditions: CellTiter-Glo ATP luminescence. For orientation: ATP-based viability assays read luminescence as a measure of living cells.
Assay [2] in a line: viability loss in pontine glioma line – cell-based, SU-DIPG-XIII, MIPE4.0, CellTiter-Glo, qHTS, dose response (AID 1347061; cut-off not given, nearly all actives have AC50 up to about 37 µM;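 further: cells exposed to compound for 48 hours before readout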). Conditions: CellTiter-Glo ATP luminescence.
The nature of assay [3]: viability loss in pontine glioma line – cell-based, JHH-DIPG-1, MIPE4.0, CellTiter-Glo, qHTS, dose response (AID 1347062; cut-off not given, nearly all actives have AC50 up to about 27 µM;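 on AC50: cells exposed to compound for two days before readout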). Conditions: JHH-DIPG-1 viability, CellTiter-Glo ATP luminescence.
Assay [4] is described as follows: viability loss in pontine glioma line – cell-based, SU-DIPG-IV, MIPE4.0, CellTiter-Glo, qHTS, dose response (AID 1347063; cut-off not given, nearly all actives have AC50 up to about 30 µM;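 further: compound exposure lasted 48 hours before the viability readout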). The conditions noted are these: CellTiter-Glo ATP luminescence.
Assay [5] in a line: viability loss in pontine glioma line – cell-based, SU-DIPG-XIII, MIPE5.0, CellTiter-Glo, qHTS, dose response (AID 1347064; cut-off not given, nearly all actives have AC50 up to about 23 µM;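 on AC50: cells exposed to compound for 48 hours before the viability read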). The conditions noted are these: CellTiter-Glo ATP luminescence.
Assay [6] is described as follows: viability loss in pontine glioma line – cell-based, SU-DIPG-XXV, MIPE5.0, CellTiter-Glo, qHTS, dose response (AID 1347065; cut-off not given, nearly all actives have AC50 up to about 26 µM;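 further: cells exposed to compound for 48 hours before ATP readout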). Conditions: CellTiter-Glo ATP luminescence.
Assay [7] in a line: growth inhibition of DIPG cells – cell-based, MIPE4.0 library, CellTiter-Glo luminescence, qHTS (AID 1347066; cut-off not given, nearly all actives have AC50 up to about 30 µM;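 further: cells exposed to compound for 48 hours before readout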). The conditions noted are these: SU-DIPG-VI viability, CellTiter-Glo ATP luminescence.
A short description of assay [8]: JHH-DIPG-1 glioma cell viability, MIPE5.0 library, CellTiter-Glo luminescence, qHTS (AID 1347067; cut-off not given, nearly all actives have AC50 up to about 26 µM;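 further: cells exposed to compound for 48 hours before readout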). The conditions noted are these: JHH-DIPG-1 glioma viability, CellTiter-Glo ATP luminescence.
Assay [9] can be described thus: viability loss with induced miR-34 in A549 – imaging, A549 dox-inducible miR-34, nuclei and caspase counts, primary screen (AID 1347080;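 active means compounds whose cell count with miR-34 switched on is under 0.7 times the count with it off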). The conditions noted are these: A549 miR-34 inducible, Hoechst nuclei count, 48 h.
The nature of assay [10]: MELAS cybrid and Rieske KO viability enhancers – cell-based, MELAS cybrids, Rieske KO mouse fibroblasts, CellTiter-Glo, primary screen (AID 1508586;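 active means mean z-score across replicates of 1.96 or higher in either the MELAS or the Rieske mutant cell line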;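 further: z relative to plate mean and SD of compound and empty wells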). The conditions noted are these: low glucose.
Assay [11] can be described thus: growth inhibition of DIPG cells – cell-based, MIPE5.0 library, qHTS (AID 1347068; cut-off not given, nearly all actives have IC50 up to about 30 µM;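 on IC50: cells exposed to compound for 48 hours before viability readout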). Conditions: SU-DIPG-XXV viability. In general terms: qHTS replaces the single test concentration by a dilution series.
The nature of assay [12]: drug combination growth inhibition, ovarian cancer – cell-based, oncology-focused library, rucaparib conditional, profiling panel (AID 1508598). Conditions: patient-derived ovarian cancer cells, CellTiter-Glo viability, 144 h, stronger effect = lower value.

As to `O=C(NOCC(O)CO)c1cc(Br)c(F)c(F)c1Nc1ccc(I)cc1F` (stereo unspecified), the AC50 – broadly, the concentration giving half of the maximal activity seen – is 2.09 µM (active) in assay [1]; 2.64 µM (active) in assay [2]; 16.6 µM (active) in [3]; 20.9 µM (active) in assay [4]; 1.48 µM (active) in assay [5]; 3.72 µM (active) in assay [6]. Moreover, in assay [8], the AC50 is 0.468 µM (active). Also, the result in assay [7] was inactive. The fold change in [9] (stronger effect = lower value, cell number ratio, induced over uninduced) was 1.01 (inactive); in assay [9] (measured here: relative caspase fold change +Dox/-Dox), 1.08. Moreover, the cell count stood at 3740 in assay [9] (measured here: total cells with miR-34 induction, stronger effect = lower value) and 3720 in [9] (measured here: total cells without miR-34 induction). The z-score in [10] (MELAS cybrid survival, CellTiter-Glo 48 h, stronger effect = higher value) is -0.561 (inactive); in [10] (Rieske KO mouse fibroblast survival, CellTiter-Glo 72 h), -0.494.
Regarding `O=C1c2ccccc2-[n+]2ccc3c([nH]c4ccccc43)c21`, the AC50 is 2.35 µM (active) in assay [1]; 2.64 µM (active) in assay [2]; 0.743 µM (active) in assay [3]; 2.09 µM (active) in assay [4]; 2.35 µM (active) in assay [5]; 2.63 µM (active) in assay [6]. Besides, the AC50 is 1.66 µM (active) in assay [7] and 2.35 µM (active) in assay [8].
`CCNC(=O)c1cc2c(-c3cc(OCCN4CCCC4)c(Cl)cc3Cl)nc(N)nc2s1`: the AC50 is 1.02 µM (active) in [1]; 6.62 µM (active) in [2]; 0.935 µM (active) in assay [3]; 2.35 µM (active) in assay [4]; 2.29 µM (active) in assay [5]; 1.62 µM (active) in assay [6]. Further, in assay [8], the AC50 is 1.82 µM (active).
On to `COc1ccnc2[nH]cc(C(=O)C(=O)N3CCN(C(=O)c4ccccc4)C[C@H]3C)c12`, for which the compound was classed as inactive in [1], in [2], in [3], in [4], in assay [5] and in assay [6]. Also, the compound was called inactive in assay [8] and in assay [11].
For `Cc1cc(Nc2cc(N3CCN(C)CC3)nc(/C=C/c3ccccc3)n2)n[nH]1`, the AC50 was 1.05 µM (active) in assay [1]; 12.1 µM (active) in assay [2]; 27 µM (active) in assay [3]; 13.6 µM (active) in assay [4]; 2.09 µM (active) in assay [5]; 1.05 µM (active) in assay [6]. In addition, the AC50 in [7] was 13.6 µM (active); in assay [8] it was 4.68 µM (active). In addition, the IC50 – broadly, the point on the concentration scale where inhibition reaches its midpoint – in [11] was 2.63 µM (active). Moreover, the viability – broadly, a read-out of living cells in per cent, often relative to untreated cells – in assay [12] (at 0.000305 µM, OCI-C5x cells, with rucaparib 10 µM, 100% = cells with rucaparib alone) was 120% (inactive); in assay [12] (at 0.000305 µM, OCI-C5x cells, without rucaparib), 103% (inactive); in assay [12] (at 0.000305 µM, OCI-P5x cells, with rucaparib 20 µM, 100% = cells with rucaparib alone) it was 101% (inactive); in assay [12] (at 0.000305 µM, OCI-P5x cells, without rucaparib), 97.8% (active); in assay [12] (at 0.00122 µM, OCI-C5x cells, with rucaparib 10 µM, 100% = cells with rucaparib alone) it was 106% (inactive); in assay [12] (at 0.00122 µM, OCI-C5x cells, without rucaparib), 107% (inactive). In addition, the viability in [12] (at 0.00122 µM, OCI-P5x cells, with rucaparib 20 µM, 100% = cells with rucaparib alone) was 110% (inactive); in assay [12] (at 0.00122 µM, OCI-P5x cells, without rucaparib) it was 108% (inactive); in assay [12] (at 0.00488 µM, OCI-C5x cells, with rucaparib 10 µM, 100% = cells with rucaparib alone), 113% (inactive); in [12] (at 0.00488 µM, OCI-C5x cells, without rucaparib) it was 104% (inactive); in [12] (at 0.00488 µM, OCI-P5x cells, with rucaparib 20 µM, 100% = cells with rucaparib alone), 118% (inactive); in assay [12] (at 0.00488 µM, OCI-P5x cells, without rucaparib) it was 114% (inactive). The viability in [12] (at 0.0195 µM, OCI-C5x cells, with rucaparib 10 µM, 100% = cells with rucaparib alone) is 115% (inactive); in [12] (at 0.0195 µM, OCI-C5x cells, without rucaparib), 116% (inactive); in assay [12] (at 0.0195 µM, OCI-P5x cells, with rucaparib 20 µM, 100% = cells with rucaparib alone) it was 109% (inactive); in assay [12] (at 0.0195 µM, OCI-P5x cells, without rucaparib), 107% (inactive); in assay [12] (at 0.0781 µM, OCI-C5x cells, with rucaparib 10 µM, 100% = cells with rucaparib alone), 110% (inactive); in assay [12] (at 0.0781 µM, OCI-C5x cells, without rucaparib), 95.9% (active). Also, the viability in assay [12] (at 0.0781 µM, OCI-P5x cells, with rucaparib 20 µM, 100% = cells with rucaparib alone) is 103% (inactive); in [12] (at 0.0781 µM, OCI-P5x cells, without rucaparib) it was 107% (inactive); in [12] (at 0.313 µM, OCI-C5x cells, with rucaparib 10 µM, 100% = cells with rucaparib alone), 110% (inactive); in [12] (at 0.313 µM, OCI-C5x cells, without rucaparib), 112% (inactive); in [12] (at 0.313 µM, OCI-P5x cells, with rucaparib 20 µM, 100% = cells with rucaparib alone), 87.9% (active); in assay [12] (at 0.313 µM, OCI-P5x cells, without rucaparib) it was 93.6% (active). Moreover, the viability was 90.9% (active) in assay [12] (at 1.25 µM, OCI-C5x cells, with rucaparib 10 µM, 100% = cells with rucaparib alone); 93.3% (active) in assay [12] (at 1.25 µM, OCI-C5x cells, without rucaparib); 74% (active) in [12] (at 1.25 µM, OCI-P5x cells, with rucaparib 20 µM, 100% = cells with rucaparib alone); 56.9% (active) in [12] (at 1.25 µM, OCI-P5x cells, without rucaparib); 95.4% (active) in assay [12] (at 5 µM, OCI-C5x cells, with rucaparib 10 µM, 100% = cells with rucaparib alone); 54.2% (active) in assay [12] (at 5 µM, OCI-C5x cells, without rucaparib). The viability is 3.53% (active) in assay [12] (at 5 µM, OCI-P5x cells, with rucaparib 20 µM, 100% = cells with rucaparib alone) and 6.43% (active) in assay [12] (at 5 µM, OCI-P5x cells, without rucaparib).
As to `Cc1cc(Nc2ncc3c(n2)N(C)C(=O)N(c2cc(NC(=O)c4cccc(C(F)(F)F)c4)ccc2C)C3)n(C)n1`, the AC50 was 0.118 µM (active) in [1]; 1.48 µM (active) in assay [2]; 0.418 µM (active) in [3]; 0.209 µM (active) in assay [4]; 0.105 µM (active) in [5]; 0.059 µM (active) in assay [6]. Further, the AC50 in assay [8] was 0.263 µM (active). For the same compound, the IC50 in [11] is 0.209 µM (active).
